Measured values from PubChem BioAssay (NCATS).
Inconclusive results are not listed. Values without a mark were called inactive. Activity calls are given as the source filed them. The call rests on the fitted dose curve; in most records, active means well fitted curve in either direction with a large enough effect (not every such curve was filed as active); inconclusive means small, poorly fitted or top-dose-only effect, or another doubt; inactive means flat fitted curve, though single readings scatter.

Assay: NFAT Signaling Pathway (AID 444)
Conditions: Jurkat NFAT-bla M1, carbachol, beta-lactamase ratio, 5 h; at 17.2 µM (top of the series) unless noted
Excerpt: NCGC Assay Overview: The nuclear factor of activated T cells (NFAT) family of transcription factors has been found primarily in most immune system cells and some other non-immune cells. NFAT plays the immunomodulatory role, primarily in T-cell activation and differentiation. NFAT target genes are also involved in the regulation of apoptosis and differentiation in non-immune cell types. The NFAT sequence was engineered to the upstream of the ?-lactamase reporter gene and transfected into Jurkat cells with co-transfection of muscarinic receptor1 [provided by Invitrogen Corp]. When an extracellular stimulus, such as carbachol, binds to the GPCR M1 receptor, it stimulates a signaling cascade that activates NFAT response element and ?-lactamase expression by phosphorylating the NFAT binding protein. This cell based ?-lactamase reporter gene assay can accurately monitor any changes occurring along the NFAT pathway, and can be used for screening small molecule inhibitor or activator upon activation by carbachol EC50 concentration. A small molecular library were screened in a titration series resulting in AC50s (can be either IC50s or EC50s).
NCGC Assay Protocol Summary: The cells were prepared in RPMI 1640 medium containing 0.1% dialyzed FBS and 25 mM HEPES at 1.6 x 10^6cell/ml. The assay was performed in 1536-well plate format as follows: 5 ul of cell preparation 23 nl of compounds 1ul of carbachol (final concentration 1 uM) Briefly centrifuge the plates and incubate at 37 °C for 5 hours 1 ul of CCF4 dye mixture Incubate the plates at RT for 1 hour Read the plate in EnVision plate reader (Ex= 405nm, and Em1=460nm and Em2=530nm). The %Activity was determined from the ratio of 460nm/530nm. Data normalization and AC50 calculations were accomplished using GeneData software.
On the % scale 0 is the no-effect control and ±100 the full control effect.

In order of falling activity change, negative = inhibition:
1. CC1(C)O[C@H]2C[C@@H]3[C@H]4CCC5=CC(=O)CC[C@@]5(C)[C@]4(F)[C@@H](O)C[C@@]3(C)[C@@]2(C(=O)CCl)O1  17.6%
2. CC#C[C@@]1(O)CC[C@H]2[C@@H]3CCC4=CC(=O)CCC4=C3[C@H](c3ccc(N(C)C)cc3)C[C@]21C  15.9%
3. C[C@@H](C(=O)O)c1ccc(N2Cc3ccccc3C2=O)cc1  11.8%
4. CO[C@]1(NC(=O)[C@H](C(=O)O)c2ccc(O)cc2)C(=O)N2C(C(=O)O)=C(CSc3nnnn3C)CO[C@H]21  6.17%
5. CC(=O)N[C@H]1[C@@H](O[C@@H](C)C(=O)O)[C@H](O)[C@H](CO)O[C@@H]1O  4.75%
6. CNC[C@H](O)[C@H](O)[C@H](O)[C@H](O)CO  3.99%
7. OC[C@@H](O)CN1CCN(c2ccccc2)CC1  3.85%
8. O=C(O)CCCC[C@H]1SC[C@H]2NC(=O)N[C@@H]21  2.95%
9. C[C@H]1CS(=O)(=O)CCN1/N=C\c1ccc([N+](=O)[O-])o1  1.33%
10. CC(=O)OCC(=O)[C@@]1(O)[C@H](C)C[C@@H]2[C@H]3CCC4=CC(=O)C=C[C@]4(C)[C@]3(F)[C@@H](O)C[C@@]21C  -0.305%
11. Cc1ccc(S(=O)(=O)NC(=O)NN2C[C@H]3CCC[C@@H]3C2)cc1  -2%
12. CN(C)CCCO[C@H]1[C@@H]2OC(C)(C)O[C@@H]2O[C@@H]1[C@H](O)CO  -2.11%
13. Cc1onc(-c2ccccc2Cl)c1C(=O)N[C@H]1C(=O)N2[C@H]1SC(C)(C)[C@H]2C(=O)O  -2.89%
14. CCN[C@@H]1CN(CCCOC)S(=O)(=O)c2sc(S(N)(=O)=O)cc21  -3.14%
15. Nc1ccccc1S(N)(=O)=O  -3.4%
16. CC(C)(CS)C(=O)N1CCC[C@H]1C(=O)O  -3.44%
17. NC[C@@H]1O[C@H](O[C@H]2[C@H](O)[C@H](O[C@@H]3O[C@H](CO)[C@@H](O)[C@H](N)[C@@H]3O)[C@@H](N)C[C@H]2N)[C@@H](O)[C@H](O)[C@@H]1O  -3.83%
18. Nc1ncnc2c1ncn2[C@@H]1O[C@H](COP(=O)(O)O)[C@@H](O)[C@@H]1O  -4.61%
19. CCOC(=O)O[C@@H](C)OC(=O)[C@@H]1N2C(=O)[C@@H](NC(=O)[C@@H](N)c3ccccc3)[C@H]2SC1(C)C  -4.72%
20. C[C@@]12CC[C@H]3[C@@H](CCC4=CC(=O)CC[C@]43C)[C@H]1CC[C@H]2C(=O)CO  -6.24%
21. CC(C)(C)NC[C@@H](O)COc1ccccc1C1CCCC1  -6.56%
22. Nc1ccn([C@@H]2CC[C@H](CO)O2)c(=O)n1  -7.49%
23. O=C(NC[C@@H](O)CO)c1c(I)c(C(=O)NC[C@@H](O)CO)c(I)c(N(CCO)C(=O)CO)c1I  -8.22%
24. NC[C@@H]1O[C@H](O[C@@H]2[C@H](O[C@@H]3O[C@H](CO)[C@@H](O)[C@@H]3O)[C@@H](O)[C@@H](N)C[C@H]2N)[C@@H](N)[C@H](O)[C@@H]1O  -8.79%
25. N[C@H](Cc1cc(I)c(Oc2cc(I)c(O)c(I)c2)c(I)c1)C(=O)O  -8.92%
26. COc1ccc(C[C@@](C)(N)C(=O)O)cc1OC  -8.96%
27. Cn1c(-c2ccc3c(c2)OCO3)cc(=O)c2ccccc21  -10.6%
28. CC(=O)CC(=O)[C@@]1(O)CC[C@@H]2[C@@H]3C=C(C)C4=CC(=O)CC[C@@H]4[C@H]3CC[C@]21C  -13.4%
29. CO[C@H]1[C@@H](OC(N)=O)[C@H](O)[C@@H](Oc2ccc3c(O)c(NC(=O)c4ccc(O)c(CC=C(C)C)c4)c(=O)oc3c2C)OC1(C)C  -13.7%
30. CN[C@]1(C)[C@H]2CC[C@@H](C2)C1(C)C  -19.7%
31. CC(C)(C)CC(C)(C)c1ccc(OCOCCOCCO)c(Cc2cc(C(C)(C)CC(C)(C)C)cc(Cc3cc(C(C)(C)CC(C)(C)C)ccc3OCOCCOCCO)c2OCOCCOCCO)c1  -20.3%
32. C/C(=C(/CCO)SSC[C@@H]1CCCO1)N(C=O)Cc1cnc(C)nc1N  -21.3%
33. CC1=CC(=O)C2=C(C)CC[C@@H]3[C@@H](OC(=O)[C@H]3C)[C@H]12  -23.2%
34. CCOC(=O)C1=C(C)NC(C)=C(C(=O)OC)[C@@H]1c1cccc([N+](=O)[O-])c1  -23.9%
35. CN1CCCN=C1/C=C\c1cccs1  -25.3%

In order of rising activity change, negative = inhibition:
1. CC(=O)N[C@H](CS)C(=O)O  -2.14% [at 38 µM]
2. CC(=O)/C(C)=N\O  4.19% [at 38 µM]

In the case of `O[C@@](CCN1CCCC1)(c1ccccc1)C1CCCCC1`, the activity change, negative = inhibition is reported as -61.1% (active).
With `CC[N+](CC)(CC)CC[C@](O)(c1ccccc1)C1CCCCC1` the activity change, negative = inhibition was -68.8% (active).

For `CN(C)c1ccc(-c2nccc(NCc3ccccc3)n2)cc1`, the activity change, negative = inhibition was -14.3% [at 7.69 µM].
